{"source": "PubChem BioAssay AID1259354", "about": "(Paczesny and Yang Labs, IUPUI and University of Michigan, 2018)", "note": "About 1,800 (2.3%) of roughly 78,000 compounds were called active. Inconclusive results (about 27%) are left out. Cut-off read from the data, not from the text of the source: active = inhibition above about 30%; inconclusive = mostly about 10% to 28%; inactive = weaker than that. Only a selection was taken, and actives are over-represented in it overall.", "data": [{"target": "Interleukin-1 receptor-like 1 (Homo sapiens) (UniProt Q01638)", "sequence (Q01638 whole entry, looked up)": "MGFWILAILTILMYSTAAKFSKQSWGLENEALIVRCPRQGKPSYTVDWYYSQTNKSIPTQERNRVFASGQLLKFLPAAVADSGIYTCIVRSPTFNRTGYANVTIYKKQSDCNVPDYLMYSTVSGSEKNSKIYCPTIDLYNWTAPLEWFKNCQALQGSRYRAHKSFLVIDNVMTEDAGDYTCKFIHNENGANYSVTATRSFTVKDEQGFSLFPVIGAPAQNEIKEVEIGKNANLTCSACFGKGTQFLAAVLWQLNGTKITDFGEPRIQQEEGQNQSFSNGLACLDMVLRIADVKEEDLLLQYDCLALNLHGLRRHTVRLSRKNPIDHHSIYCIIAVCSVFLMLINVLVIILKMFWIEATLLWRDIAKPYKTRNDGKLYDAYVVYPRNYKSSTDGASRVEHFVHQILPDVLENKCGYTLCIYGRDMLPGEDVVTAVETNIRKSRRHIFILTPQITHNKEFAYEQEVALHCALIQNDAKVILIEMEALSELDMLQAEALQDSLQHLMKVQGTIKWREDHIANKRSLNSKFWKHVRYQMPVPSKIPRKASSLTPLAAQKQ", "test": "inhibitors of human ST2 (IL1RL1) binding to IL-33, primary screen, biochemical, AlphaLISA (AID 1259354)", "conditions": "AlphaLISA ST2-Fc/biotin-IL-33 interaction, 1 h; at 17 µM, stronger effect = higher value", "values": [{"smiles": "CN1C(N)=NC(=O)/C1=C/c1cc(Br)c(O)c(Br)c1", "inhibition": "inactive"}, {"smiles": "COc1ccc(-c2cc(C(=O)Nc3cccnc3)c3ccccc3n2)cc1", "inhibition": "inactive"}, {"smiles": "O=C(Cn1nc(-c2ccccc2)ccc1=O)NCCN1CCOCC1", "inhibition": "inactive"}, {"smiles": "COc1ccc(-c2csc(/C(C#N)=C\\c3cccnc3)n2)cc1", "inhibition": "31% (active)"}, {"smiles": "CCOc1ccc(NS(=O)(=O)c2ccc(NC(=O)c3ccccc3Br)cc2)cc1", "inhibition": "inactive"}, {"smiles": "COc1ccc(-c2oc3ncn(Cc4ccco4)c(=N)c3c2-c2ccc(OC)cc2)cc1", "inhibition": "31% (active)"}, {"smiles": "CCOc1ccc(S(=O)(=O)Nc2ccccc2C)c2cccnc12", "inhibition": "inactive"}, {"smiles": "Cc1ccccc1-c1cc(O)c2c(c1)CN(C(=O)C1C=CCN1)CCO2", "note": "(stereo not drawn)", "inhibition": "inactive"}, {"smiles": "COc1ccc(-c2nc3cc(N=Cc4cccc(OC)c4O)ccc3o2)cc1", "inhibition": "43% (active)"}, {"smiles": "Cc1cccc(NC(=O)c2ccc([N+](=O)[O-])o2)c1", "inhibition": "42% (active)"}, {"smiles": "N#Cc1c(N2CCCCCC2)ncc2cc3ccccc3nc12", "inhibition": "37% (active)"}, {"smiles": "O=C1CCC(C(=O)N2CCN(Cc3cccnc3)CC2)CN1CC1CCCCC1", "note": "(stereo not drawn)", "inhibition": "inactive"}, {"smiles": "O=C1NC(=O)/C(=C\\c2ccc(-c3ccc(F)c(Cl)c3)o2)S1", "inhibition": "34% (active)"}, {"smiles": "N#Cc1c(NC(=O)CCCC(=O)O)sc2c1CCCC2", "inhibition": "inactive"}, {"smiles": "COc1ccc(C2=N/C(=C\\c3ccc(C(C)C)cc3)C(=O)O2)cc1[N+](=O)[O-]", "inhibition": "inactive"}, {"smiles": "CC(CN1CCN(C)C2(CCN(C(=O)c3ccco3)CC2)C1)c1ccccc1", "note": "(stereo not drawn)", "inhibition": "30% (active)"}, {"smiles": "CSc1ccccc1NC(=O)c1cc(-c2ccc(Br)cc2)on1", "inhibition": "inactive"}, {"smiles": "O=C1CCCc2oc3c(Cl)cc(NS(=O)(=O)c4cccc5ccccc45)cc3c21", "inhibition": "inactive"}, {"smiles": "COc1cc(/C=C2\\C(=O)Nc3ccc(Br)cc32)ccc1O", "inhibition": "inactive"}, {"smiles": "CCCOc1ccccc1/C=C1/C(=O)N=C(N)N1C", "inhibition": "inactive"}, {"smiles": "O=C(Nc1ncnc2sc3c(c12)CCCC3)c1ccccc1", "inhibition": "inactive"}, {"smiles": "O=S(=O)(c1ccc(Oc2ccc(Cl)cc2)cc1)c1ccc(Oc2ccc(Cl)cc2)cc1", "inhibition": "inactive"}, {"smiles": "COc1ccccc1C(=O)N/C(=C\\c1ccc2c(c1)OCO2)C(N)=O", "inhibition": "inactive"}, {"smiles": "Cc1ccc(CNC(=O)c2ccc3nc4sc5c(c4c(=O)n3c2)CCCC5)cc1", "inhibition": "inactive"}, {"smiles": "c1ccc(CSc2ncc(C3NCCc4[nH]cnc43)cn2)cc1", "note": "(stereo not drawn)", "inhibition": "inactive"}, {"smiles": "O=C(Nc1cccc([N+](=O)[O-])c1)c1cccc(Cl)c1Cl", "inhibition": "inactive"}, {"smiles": "COc1ccc(Nc2nc(Cl)nc(NCc3ccco3)n2)cc1", "inhibition": "inactive"}, {"smiles": "O=C(O)c1cc(Br)ccc1N=Cc1nc(-c2ccccc2)oc1O", "inhibition": "inactive"}, {"smiles": "N#CC1=C(N)OC2=C(C(=O)CC(c3ccccc3)C2)C1c1cccs1", "note": "(stereo not drawn)", "inhibition": "inactive"}, {"smiles": "CCOc1ccc2c(=O)c(Oc3ccc(F)cc3)c(C)oc2c1", "inhibition": "inactive"}, {"smiles": "Cc1ccc(-c2noc(CCC(=O)N(C)c3cc(Cl)ccc3C)n2)cc1", "inhibition": "inactive"}, {"smiles": "CCn1c(C)csc1=Nc1cccc(C(F)(F)F)c1", "inhibition": "inactive"}, {"smiles": "c1cc(-c2nc3ccncc3[nH]2)ccn1", "inhibition": "inactive"}]}]}
